AmpC detergent: qHTS Inhibitors of AmpC Beta-Lactamase (assay with detergent); P00811; AmpC hydrolysis of nitrocefin, absorbance 480 nm, 0.01% Triton; Potency, µM (titrated, usually from 114 µM), for the others: at the top dose activity change, negative = inhibition, most hits filed as inhibitors; 370,000 tested, 0.041% active; AID 485294, 2010;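 further: 0% = no-compound wells and -100% = no-enzyme wells; nearly all actives have a fitted effect of over 25% in size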
Target sequence (P00811 whole entry, looked up): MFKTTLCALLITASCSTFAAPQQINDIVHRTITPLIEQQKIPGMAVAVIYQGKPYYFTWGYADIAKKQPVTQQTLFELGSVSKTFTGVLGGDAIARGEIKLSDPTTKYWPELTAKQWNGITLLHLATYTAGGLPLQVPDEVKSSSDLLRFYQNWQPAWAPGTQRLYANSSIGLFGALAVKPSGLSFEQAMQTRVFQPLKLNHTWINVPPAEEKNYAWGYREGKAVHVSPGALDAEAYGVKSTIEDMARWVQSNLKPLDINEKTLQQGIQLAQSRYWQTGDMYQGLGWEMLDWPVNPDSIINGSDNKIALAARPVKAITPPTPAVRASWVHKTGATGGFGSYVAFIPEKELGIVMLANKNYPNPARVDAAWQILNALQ
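20 mM phosphate pH 7.0 + 0.01% (detergent screen) or 0.0001% Triton X-100; 5.3 nM AmpC reagent; cpd preinc 15 min RT; nitrocefin (800 uM stock) to start; A480 q20 s × 4 min; Activity was normalised to no-enzyme and no-compound control wells.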
Sm TGR block: qHTS Assay for the Inhibitors of Schistosoma Mansoni Peroxiredoxins | Schistosoma mansoni thioredoxin glutathione reductase (TGR), Q962Y6 | purified TGR, DTNB reduction, TNB absorbance 405 nm | Potency, µM (doses to about 114 µM), for the others: at the top dose activity change, negative = inhibition, hits mostly inhibitors | 360,000 tested, 3% active; further: nearly all actives have a fitted effect of over 60% in size
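First, TGR (20 nM dispensed) and NADPH were mixed with compound. Second, a 15 min room-temperature incubation followed. Third, further NADPH and then DTNB were added to start the reaction. Finally, TNB absorbance was monitored kinetically.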
AmpC inh no detg: qHTS Inhibitors of AmpC Beta-Lactamase (assay without detergent); P00811; AmpC nitrocefin hydrolysis, absorbance 480 nm, 0.0001% Triton; 330,000 tested, 0.52% active; AID 485341, 2010; Potency, µM (series often up to 57.1 µM), without a hit: at the highest dose activity change, negative = inhibition, hits mostly inhibitors;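 further: plate controls were no compound for no effect and no enzyme for full effect; nearly all actives have a fitted effect of over 20% in size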
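AmpC (5.3 nM in the dispensed reagent) in 20 mM phosphate pH 7.0 with 0.01% (detergent screen) or 0.0001% Triton X-100 was preincubated with compounds for 15 min at room temperature. Nitrocefin was then added from an 800 uM solution, and hydrolysis was followed at 480 nm.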
* = called active by the depositor; ? = inconclusive; . = no result given. Most compounds without a hit are left out; they make up all but 3.3% or so of the library. The call rests on the fitted dose curve; in most records, active means well fitted curve in the direction sought with a large enough effect; inconclusive means small, poorly fitted or top-dose-only effect, or another doubt; inactive means no such curve, though single readings can be large; an effect the other way counts as inactive or inconclusive. Unless noted, on the % scale 0 is the no-effect control and ±100 the full control effect; potency means the concentration at half of the fitted maximal effect.

SMILES	AmpC detergent	Sm TGR block	AmpC inh no detg
CCOc1ccc(-n2c(SCC(=O)N3CCC(C)CC3)nc3c([nH]c4ccccc43)c2=O)cc1	-6%	7%	.
CN(CCc1cn[nH]c1)C(=O)CC1C(=O)NCCN1Cc1ccccc1C(F)(F)F (stereo not given)	1%	35µM*	79%
O=C(NC1=NCCS1)c1cc(-c2cccs2)nc2ccccc12	-13%	-5%	-31%
NNC(=O)c1cccc(S(=O)(=O)Nc2cccc(C(F)(F)F)c2)c1	4%	-7%	-22%
COCCCNc1nc(NCc2ccc(C)cc2)c2cnn(C)c2n1	5%	-2%	.
Cc1cccc(NC(=O)CSCC(=O)NNC(=O)c2ccoc2C)c1	5%	-1%	-27%
Cc1ccc(CNC(=O)C2CC(c3cccc([N+](=O)[O-])c3)=NO2)o1 (stereo not given)	0%	32µM*	-19%
CC(C)c1cc(CNC(=O)CC2C(=O)NCCN2CC2CCCCC2)on1 (stereo not given)	1%	50µM*	50%
Cc1ccc(C2C(C#N)=C(N)SC(N)=C2C#N)o1	-9%	22µM*	-54%
O=C(CSc1ccc(-c2ccco2)nn1)N1CCCC1	-7%	18µM*	-18%
Cc1ccc(CSc2nc3c([nH]c4ccccc43)c(=O)n2C)cc1	4%	14%	.
Cc1cc2nnc(SCC(=O)Nc3cccc(S(=O)(=O)N4CCOCC4)c3)n2c2ccccc12	2%	-11%	-7%
Cc1ccc(-n2c3c(c(=O)[nH]c2=O)C(NS(=O)(=O)c2ccc(C)cc2)(C(F)(F)F)C(=O)N3)cc1 (stereo not given)	28%	9%	-15%
Cc1ccc(-n2c(=O)[nH]c3c(C(N)=O)nc(-c4ccc(C)o4)nc32)cc1	-13%	32µM*	7%
CCc1ccc(C2C(C#N)=C(N)SC(N)=C2C#N)cc1	-13%	-33%	8.9µM*
COc1ccc2oc3cc(C)[n+]([O-])c(-c4ccc(Cl)cc4)c3c2c1	-8%	1%	2%
COc1cc(Br)c(CNCCc2ccc3c(c2)OCO3)cc1OC	?	-31%	-18%
Cc1ccc(S(=O)(=O)N2CCN(C(=O)COC(=O)COc3cccc(C(F)(F)F)c3)CC2)c(C)c1	.	.	65%
O=C(/C=C/c1cccs1)c1cc(Cl)ccc1O	1%	-23%	-31%
CCn1c(SCc2c(F)cccc2Cl)nc(=O)c2c(C(=O)OC)cc(C3CC3)nc21	26%	5%	.
Cc1cc(=O)oc2cc(NC(=O)Cc3ccccc3[N+](=O)[O-])ccc12	?	1%	-52%
CCSc1ncc(Cl)c(C(=O)Nc2ccc(S(=O)(=O)N(C)c3ccccc3)cc2)n1	20%	13%	.
CN(C)CCC=C1c2ccccc2CCc2ccccc21	-9%	7.1µM*	22%
CC(=O)c1cccc(NC(=O)CSc2ccc(-c3ccco3)nn2)c1	3%	?	-27%
O=C1Nc2ccccc2N2CCCC12 (stereo not given)	8%	?	-40%
SMILES	AmpC detergent	Sm TGR block	AmpC inh no detg
Nc1nc(N)c(S(=O)(=O)c2ccccc2)c(Nc2ccc(F)cc2)n1	-2%	12%	.
OCCC1CN(C/C=C/c2ccco2)CCN1Cc1ccccc1 (stereo not given)	-4%	20µM*	-16%
Nc1nc(N)nc(-c2cc(O)ccc2O)n1	-8%	-29%	-13%
Cc1ccccc1N=C(NO)c1nonc1N	6%	0%	-24%
CCN(CC)c1nc(C(F)(F)F)nc2c1nnn2Cc1ccccc1	?	-22%	-6%
O=C(N/N=C/c1ccncc1)c1cc2ccccc2cc1O	5%	8%	-14%
O=C(NCc1ccco1)c1nn2c(C(F)(F)F)cc(-c3cccs3)nc2c1Br	1%	32µM*	-24%
Cc1ccc(CNC(=O)C2CC3Cn4c(nc5ccccc54)C3N2C)o1 (stereo not given)	-3%	35µM*	-4%
COc1cc2nc(NCc3ccc(C)cc3)n3nc(-c4ccccc4)nc3c2cc1OC	31%	-5%	.
Cc1ccc(S(=O)(=O)N2CCCN(Cc3nc4ccccc4c(=O)[nH]3)CC2)cc1	?	45µM*	3%
Cc1ccc(-n2nc(C(=O)N3CCCCC3)c(=O)n(C)c2=O)cc1	2%	10%	.
COc1ccc(C(=O)Nc2ccc(C(=O)OCc3cc(=O)n4nc(C(C)C)sc4n3)cc2)cc1	11%	1%	.
O=C(c1ccc(Cl)cc1)C(CN1CCCCC1)c1ccccc1 (stereo not given)	0%	6.3µM*	-25%

High-throughput results (PubChem)
